Screening results from PubChem BioAssay.
In the library only some 12% were active in any assay of this set; here they are far more common.
HCV inhibitor – HCV inhibition | Huh7.5.1 HCVcc-Cre infection, luciferase reporter, 44 h | Potency, µM (series often up to 41.8 µM), actives largely listed as inhibitors | 340,000 compounds, 3.4% hits
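Seed cells (1,000/well) for 4 h; treat with compound and infect with HCVcc-Cre, moi about 0.5. Incubate 44 h, then detect luciferase activity.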
AMA1-RON2 inh – AMA1-RON2 (P. falciparum) interaction inhibition. Potency, µM (doses to about 58.2 µM), actives largely listed as inhibitors. AlphaScreen AMA1-biotinylated RON2 peptide binding. 360,000 compounds, 0.2% hits. AID 720542; note: nearly all actives have a fitted effect of over 45% in size
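AMA1 (3D7) with his tag at 25 nM final met compounds first, then biotinylated RON2 peptide at 25 nM; detection used donor plus acceptor beads, 10 µg/mL apiece, read by AlphaScreen after 30 min at room temperature.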
SARS PLpro yeast – SARS-CoV PLP inhibition in yeast. S. cerevisiae expressing SARS-CoV PLpro, growth rescue. Potency, µM (top dose mostly 32.9 µM), actives largely listed as activators. 330,000 compounds, 0.19% hits; calls by dose curve; note: nearly all actives have a fitted effect of over 55% in size
NS1 inh – blocks influenza NS1 protein function; Potency, µM (highest dose often 46.1 µM); 270,000 compounds, 0.4% hits; calls by dose curve; note: actives are rising curves; nearly all actives have a fitted effect of over 50% in size
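Recovery from NS1-induced slow growth read by OD600 in budding yeast switched to galactose assay medium (pH 6.0, -URA) at 1:100 dilution. Compound 23 nl per well; the matching strain lacking NS1 serves as control.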
Pf growth 48h – inhibits P. falciparum growth in the first generation, 48 h | P. falciparum luciferase growth in erythrocytes, 48 h | Potency, µM (titrated, usually from 28.7 µM), usual class: inhibitors | 310,000 compounds, 5.9% hits | AID 504832
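Parasite viability was followed by luminescence of a genomically integrated firefly luciferase. Cultures held 0.1% parasitemia at 2% hematocrit (final), incubated under 5% CO2 at 37 C.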
Pf growth 96h – inhibits malaria parasite growth, 96 h; P. falciparum luciferase reporter growth, 96 h; Potency, µM (highest dose often 28.7 µM), most hits filed as inhibitors; 320,000 compounds, 6.9% hits; AID 504834
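Compounds incubated with erythrocytes infected by luciferase-expressing P. falciparum (2% hematocrit, 0.05% parasitemia final) for 96 hours, 37 C in 5% CO2. Growth inhibition scored as decreased luciferase luminescence.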
Of the large screens only hits and unclear results are named; the others gave an inactive call. Unless noted, calls come from the whole dose curve; as a rule, active = well fitted curve in the direction sought with a large enough effect; inconclusive = small, poorly fitted or top-dose-only effect, or another doubt; inactive = no such curve, though single readings can be large; an effect the other way counts as inactive or inconclusive.

Cn1cnc(C(=O)N2CCc3ccccc3C2)c1C(=O)N1CCc2ccccc2C1	none (no result: NS1 inh, Pf growth 48h, Pf growth 96h)
CCS(=O)(=O)N1CCN=C1SCc1cccnc1	Pf growth 48h inconclusive (no result: NS1 inh)
O=C(Nc1cc(S(=O)(=O)N2CCOCC2)ccc1N1CCCCC1)c1ccccc1Br	HCV inhibitor inconclusive (no result: NS1 inh, Pf growth 48h, Pf growth 96h)
CCOC(=O)c1[nH]c2ccc(OC)cc2c1NC(=O)OC	none
O=C(Nc1cc(C(F)(F)F)ccc1-n1cncn1)c1ccc([N+](=O)[O-])o1	HCV inhibitor inconclusive, Pf growth 48h inconclusive, Pf growth 96h inconclusive (no result: NS1 inh)
COc1ccc(C(C(=O)NCCC(C)C)N(CCN2CCOCC2)C(=O)Cn2nnc3ccccc32)c(OC)c1 (stereo unspecified)	Pf growth 48h inconclusive, Pf growth 96h 5.22µM
COc1ccc(C(=O)NCCCN2CCN(CCCNC(=O)c3ccc(OC)c(OC)c3)CC2)cc1OC	none (no result: NS1 inh)
CCOC(=O)C1=C(C)NC(=O)NC1c1ccc(Br)o1 (stereo unspecified)	none
CC(C)Cn1c(N2CCN(CC(=O)Nc3ccc(Cl)cc3)CC2)nc2ccccc21	HCV inhibitor inconclusive
COc1ccc(NC(=O)CCN2CCCCC2)cc1	Pf growth 96h 13µM
CCN(c1ccccc1)S(=O)(=O)c1ccc(NCC2COc3ccccc3O2)nc1 (stereo unspecified)	HCV inhibitor 11µM, Pf growth 96h inconclusive
CSc1nc2ccccc2n1Cc1c(Cl)cccc1Cl	HCV inhibitor inconclusive, Pf growth 96h 12µM (no result: Pf growth 48h)
CCC(Oc1ccccc1)C(=O)Nc1ccc(C)c(S(=O)(=O)N2CCOCC2)c1 (stereo unspecified)	HCV inhibitor inconclusive, Pf growth 48h inconclusive, Pf growth 96h inconclusive (no result: NS1 inh)
Cc1ccc(/C=C/C(=O)c2cc(Br)ccc2OC(=O)c2ccco2)cc1	HCV inhibitor inconclusive, Pf growth 48h 13.1µM, Pf growth 96h inconclusive
COc1ccccc1N1CCN(CCCCNC(=O)c2ccc3ccccc3c2)CC1	HCV inhibitor inconclusive, Pf growth 48h inconclusive, Pf growth 96h 4.1µM (no result: SARS PLpro yeast)
O=c1c2cc3c(=O)n(-c4ccccc4O)c(=O)c3cc2c(=O)n1-c1ccccc1O	none
COc1ccc(-c2cc(C(=O)Nc3c(F)cc(F)cc3Br)no2)cc1	Pf growth 96h 8.28µM
Cn1nc(-c2ccc(C(=O)Nc3cccc(Cl)c3)cc2)c2ccccc2c1=O	Pf growth 96h 3.29µM (no result: Pf growth 48h)
CCOCCCNC(=S)N1CCCN(c2nc3cc(C)cc(C)c3cc2C#N)CC1	HCV inhibitor 11.2µM, Pf growth 48h inconclusive
O=C1C(C2=C(O)c3ccccc3C2=O)=Nc2ccccc21	HCV inhibitor 10µM
CCN(CC)CCOC(=O)c1ccc(N/C=C(/C#N)c2nc(-c3cc4ccccc4oc3=O)cs2)cc1	Pf growth 48h 0.0828µM, Pf growth 96h 0.147µM
CC12C=CC(=O)C=C1[C@@H](F)CC1C2C(O)CC2(C)C1CC[C@]2(O)C(=O)CO (stereo partly specified)	Pf growth 96h inconclusive (no result: HCV inhibitor, AMA1-RON2 inh, SARS PLpro yeast, NS1 inh)
Cc1ccccc1-n1nnnc1SCC(=O)NNC(=O)c1ccc(NC(=O)CC#N)cc1	Pf growth 96h inconclusive (no result: NS1 inh)
O=C(Nc1cc2c3c(c1)C1CCCC1CN3CC1CCCC21)c1ccccc1 (stereo unspecified)	HCV inhibitor 16µM, Pf growth 48h 13µM
CC(=O)Nc1nc2ncc(C=O)nc2c(=O)[nH]1	none (no result: HCV inhibitor, AMA1-RON2 inh, SARS PLpro yeast, Pf growth 48h, Pf growth 96h)
CC(C)CN(CC(C)C)CC(O)COc1ccccc1Br (stereo unspecified)	Pf growth 48h inconclusive, Pf growth 96h 3.3µM
Cc1cccc(C)c1NC(=O)C(CCc1ccccc1)n1c(=O)c(-c2ccccc2)nc2ccccc21 (stereo unspecified)	none (no result: HCV inhibitor, SARS PLpro yeast, NS1 inh, Pf growth 48h, Pf growth 96h)
CCCCCNC(=O)c1ccc2c(=O)n(CCCN3CCCC3=O)c(=S)[nH]c2c1	HCV inhibitor inconclusive, Pf growth 48h 5.9µM, Pf growth 96h 10µM (no result: NS1 inh)
Cc1cc(C(=O)CN2C(=O)NC3(CCCC3)C2=O)c(C)n1-c1ccc2c(c1)OCO2	Pf growth 96h inconclusive
Cc1ccccc1C(=O)c1cccn1CC(=O)NC(C)c1ccc2c(c1)OCCO2 (stereo unspecified)	none (no result: NS1 inh)
CCOc1ccccc1NC(=O)c1ccc(NC(=O)c2ccco2)cc1	HCV inhibitor 10µM, Pf growth 48h 2.94µM
COC(=O)c1c(C)n(-c2ccc(C)cc2)c2ccc(O)cc12	HCV inhibitor inconclusive, Pf growth 96h 4.15µM (no result: Pf growth 48h)
CC1(C)CC(=O)C(C=Nc2ccccc2)=C(O)C1	none
Cc1ccc(S(=O)(=O)NCCC2=CCCCC2)cc1C(N)=O	HCV inhibitor inconclusive, Pf growth 96h 10µM (no result: SARS PLpro yeast)
CC[C@@]12C(=O)N(c3cccc(Br)c3)C(=O)N1[C@H](c1ccc(Br)cc1)[C@@H]1C(=O)N(C(C)(C)C)C(=O)[C@@H]12	Pf growth 48h 10.4µM, Pf growth 96h 4.65µM (no result: NS1 inh)
CN(C)NC(=O)c1ccsc1NC(=O)c1ccc(S(=O)(=O)N2CCCC2)cc1	Pf growth 48h 11.7µM, Pf growth 96h 5.22µM
CCOC(=O)c1ccccc1NC(=O)CSc1nc2[nH]ncc2c(=O)[nH]1	HCV inhibitor inconclusive (no result: SARS PLpro yeast, NS1 inh)
COCCNC(=O)c1ccc2c(=O)n(CCCN3CCCC3=O)c(=S)[nH]c2c1	Pf growth 48h inconclusive, Pf growth 96h inconclusive (no result: NS1 inh)
CNC1C(OC2C(O[C@@H]3C(O)C(O)[C@@H](N=C(N)N)C(O)C3N=C(N)N)OC(C)[C@@]2(O)CO)OC(CO)C(O)C1O (stereo partly specified)	none (no result: HCV inhibitor, AMA1-RON2 inh, SARS PLpro yeast, NS1 inh)
CCOC(=O)c1c(C)[nH]c(C(=O)OCC(=O)NCCc2ccc(OCC)c(OCC)c2)c1C	HCV inhibitor inconclusive, Pf growth 48h 13.1µM, Pf growth 96h inconclusive (no result: NS1 inh)
COc1ccccc1NS(=O)(=O)c1cc(NC(=O)C2CC2)ccc1N1CCOCC1	Pf growth 48h inconclusive, Pf growth 96h 12µM (no result: HCV inhibitor, AMA1-RON2 inh)
CCOC(=O)C(C)Sc1nc(N2CCOCC2)c2c(c1C#N)CC(C)(C)OC2 (stereo unspecified)	none (no result: SARS PLpro yeast, NS1 inh, Pf growth 48h, Pf growth 96h)
CCN(CC)CCOC(=O)c1ccc(N/C=C(/C#N)c2nc(-c3ccc4c(c3)OCO4)cs2)cc1	HCV inhibitor 10µM, AMA1-RON2 inh inconclusive, Pf growth 48h 1.04µM, Pf growth 96h 1.31µM
COc1ccc(/C=N/N2C(=O)C3C4C=CC(CC4)C3C2=O)c(OC)c1 (stereo unspecified)	none (no result: NS1 inh)
CC(=O)Nc1ccccc1OCC(=O)NC(C)c1ccccc1 (stereo unspecified)	none
CCC(=O)Nc1nnc(SCc2ccccc2F)s1	none (no result: NS1 inh)
CC1CCN(CC(=O)N2c3ccccc3CC2C)CC1 (stereo unspecified)	Pf growth 96h 0.59µM (no result: NS1 inh)
COc1c([N+](=O)[O-])cc(C(=O)NNC(=O)c2ccc(C)cc2)cc1[N+](=O)[O-]	Pf growth 96h inconclusive
COc1ccc(C2c3c(ncn(CCN4CCOCC4)c3=N)Oc3ccc4ccccc4c32)cc1 (stereo unspecified)	HCV inhibitor inconclusive, Pf growth 48h 9.28µM (no result: Pf growth 96h)
